Assay [1] deals with Bile acid receptor (Homo sapiens) (UniProt Q96RI1). Put plainly: qHTS assay for small molecule antagonists of farnesoid X receptor signaling (AID 588526). Further: on the % scale 0 is the no-effect control and ±100 the full control effect. Put shortly: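 Antagonist mode: titrated compounds tested against chenodeoxycholic acid stimulation (normalized to 50 uM CDCA and DMSO) in GeneBLAzer HEK293T cells for 16 h. Beta-lactamase read by CCF4 fluorescence; IC50 from Hill fits.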
(In general: Quantitative high-throughput screening tests each substance at several concentrations.)

In assay [2] the target is Glucocorticoid receptor (Homo sapiens) (UniProt P04150). Nature of the assay: qHTS assay for small molecule agonists of glucocorticoid receptor signaling (AID 588532; active means well fitted curve in the direction sought with a large enough effect in the signal ratio, with a control signal flat; the % refers to the signal ratio;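 further: 100% = dexamethasone at 0.1 µM and 0% = DMSO only wells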). The note with it: HeLa MMTV-bla, beta-lactamase ratio, agonist, 18 h; stronger effect = higher value; percent of dexamethasone control, DMSO zero. The method in brief:
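HeLa GRE-bla reporter cells; 18 h compound exposure at 37 C; 2 h CCF4 loading at room temperature; fluorescence at 460 and 530 nm; EC50 by Hill equation.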

Assay [3] shares this target. Nature of the assay: qHTS assay for small molecule antagonists of glucocorticoid receptor signaling (AID 588533; active means well fitted inhibition curve with a large enough effect in the signal ratio, with a control signal flat, not every such curve was filed as active; the % refers to the signal ratio; further: on the % scale 0 is the no-effect control and ±100 the full control effect). Put shortly:
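Antagonist-mode qHTS: compound titrations added to GRE-bla HeLa cells, then dexamethasone 2 nM final; 18 h, 37 C. CCF4 FRET fluorescence normalized to dexamethasone and DMSO; IC50 from Hill fit.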

Assay [4] in a line: qHTS assay for small molecule antagonists of peroxisome proliferator-activated receptor delta signaling (AID 588535; active means well fitted inhibition curve with a large enough effect in the signal ratio, with a control signal flat, not every such curve was filed as active; the % refers to the signal ratio;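 on max response: cells co-treated with a PPAR-delta agonist as stimulator during compound exposure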). As to conditions: HEK293T PPARd-UAS-bla, beta-lactamase FRET ratio, 18 h; 460 nm channel. Put shortly:
(§1)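 Cells were seeded at 4000 per well in assay medium containing 2% charcoal/dextran FBS and held 5 hrs at 37 C. Compounds were then added for 18 hrs. CCF4 substrate was applied for 2 hrs at room temperature before fluorescence reading.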

Assay [5] concerns the target Peroxisome proliferator-activated receptor delta (Homo sapiens) (UniProt Q03181). Described as above. The method in brief:
as §1

Assay [6] has as its target Peroxisome proliferator-activated receptor gamma (Homo sapiens) (UniProt P37231). Put plainly: qHTS assay for small molecule agonists of peroxisome proliferator-activated receptor gamma signaling (AID 588536; active means well fitted curve in the direction sought with a large enough effect in the signal ratio, with a control signal flat, not every such curve was filed as active; the % refers to the signal ratio;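 further: 0% = DMSO basal wells and 100% = rosiglitazone at 2 µM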). Put shortly: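 Test agents, titrated, stimulated HEK293 UAS-bla cells overnight (16 h, 37 C). Substrate CCF4 was then added for two hours at room temperature before fluorescence reading.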

The target is the same in assay [7]. Nature of the assay: qHTS assay for small molecule antagonists of peroxisome proliferator-activated receptor gamma signaling (AID 588537; active means well fitted inhibition curve with a large enough effect in the signal ratio, with a control signal flat, not every such curve was filed as active; the % refers to the signal ratio;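 further: reporter cells co-stimulated with 50 nM rosiglitazone agonist during compound treatment; % of control where 0% means no effect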). Put shortly: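 Step one: plate 3000 HEK293 UAS-bla cells per well in medium with 1% stripped serum and hold 6-6.5 h at 37 C. Step two: add compound and 50 nM agonist for 16 h. Step three: CCF4 loading, fluorescence read.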

A short description of assay [8]: qHTS assay for small molecule agonists of retinoid X receptor alpha signaling (AID 588544).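 On activation: 0% = DMSO basal wells and 100% = reference agonist.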 As to conditions: HEK293T RXRa-UAS-bla, beta-lactamase reporter, 18 h; 530 nm emission.
Assay [9] addresses Retinoic acid receptor RXR-alpha (Homo sapiens) (UniProt P19793). Described as above.
Assay [10] has as its target Thyroid hormone receptor beta (Homo sapiens) (UniProt P10828). Put plainly: qHTS assay for small molecule agonists of thyroid hormone receptor beta signaling (AID 588545). Put shortly: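 In this cell-based screen, titrated compounds act on HEK 293 cells held in medium with 2% charcoal/dextran FBS, NEAA and pyruvate for 18 hrs at 37 C. Responses are expressed relative to T3 (10 nM) as 100% and basal DMSO as 0%.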

Assay [11] in a line: qHTS assay for small molecule antagonists of retinoid X receptor alpha signaling (AID 588546; active means well fitted inhibition curve with a large enough effect in the signal ratio, with a control signal flat, not every such curve was filed as active; the % refers to the signal ratio;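 further: cells stimulated with 9-cis-retinoic acid as agonist; on the % scale 0 is the no-effect control and ±100 the full control effect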). The note with it: HEK293T RXRa-UAS-bla, beta-lactamase ratio, antagonist mode; measured here: W530 green channel, cytotoxicity proxy. Put shortly: (§2)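 Beta-lactamase reporter inhibition, read as CCF4 fluorescence ratio (ex 405, em 460/530 nm) after 2 h at RT. HEK293T UAS-bla cells, 2500/well, were stimulated with 9-cis-RA at 500 or 100 nM final alongside test compound for 18 h at 37 C.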

Assay [12] deals with Retinoic acid receptor RXR-alpha (Homo sapiens) (UniProt P19793). Described as above. As to conditions: HEK293T RXRa-UAS-bla, beta-lactamase ratio, antagonist mode. Put shortly:
as §2

Assay [13] concerns the target Thyroid hormone receptor beta (Homo sapiens) (UniProt P10828). Put plainly: qHTS assay for small molecule antagonists of thyroid hormone receptor beta signaling (AID 588547; active means well fitted inhibition curve with a large enough effect in the signal ratio, with a control signal flat, not every such curve was filed as active; the % refers to the signal ratio;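 further: cells stimulated with 0.4 nM T3 agonist during compound exposure; series mostly up to about 77 µM; on the % scale 0 is the no-effect control and ±100 the full control effect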). As to conditions: TR-UAS-bla HEK293, beta-lactamase ratio, antagonist mode, 18 h. The method in brief: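 TR-UAS-bla GripTite HEK293 cells in 2% charcoal/dextran FBS medium; compounds 0.59 nM to 92 uM with T3 at 0.4nM final, 18 h at 37 C. Beta-lactamase read by CCF4 fluorescence (460/530 nm); Hill fits gave IC50 and efficacy.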

Assay [14] concerns the target Voltage-gated inwardly rectifying potassium channel KCNH2 (Homo sapiens) (UniProt Q12809). Put plainly: qHTS Assay for Small Molecule Inhibitors of the Human hERG Channel Activity (AID 588834; active means well fitted inhibition curve with a large enough effect;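 further: top concentration of the series differs between compounds; on the % scale 0 is the no-effect control and ±100 the full control effect; lower thallium flux fluorescence means stronger hERG block; nearly all actives have a fitted effect of over 50% in size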). Put shortly:
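U2OS cells transduced with hERG via BacMam (MOI ~100), plated 2000/well, loaded with FluxOR thallium dye, compound ~10 min, then stimulation buffer; fluorescence decrease read kinetically; AC50 from Hill fits.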

Assay [15] is described as follows: qHTS assay for small molecule agonists of the antioxidant response element (ARE) signaling pathway (AID 651741; active means well fitted activation curve with a large enough effect in the signal ratio; the % refers to the signal ratio; further: % of control where 0% means no effect). The method in brief:
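HepG2 ARE-bla cells plated at 2,000 cells/well and incubated 5 h at 37 C/5% CO2 received 23 nL compound in DMSO. After 16 h at 37 C, LiveBLAzer B/G FRET substrate was applied for 2 h at room temperature and fluorescence read.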

A short description of assay [16]: qHTS assay for small molecule activators of the nuclear factor-kappa B (NF-kB) signaling pathway (AID 651749; active means well fitted activation curve with a large enough effect in the signal ratio; the % refers to the signal ratio; further: series mostly up to about 77 µM; % of control where 0% means no effect). The note with it: NF-kB-bla ME-180 cells, beta-lactamase FRET ratio, 16 h; stronger effect = higher value. Put shortly:
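Incubation lasted 16 hr at 37C in 5% CO2 after 23 nL compound addition to ME-180 NF-kB-bla cells. Activation appears as beta-lactamase-mediated FRET loss.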

Assay [17] addresses Vitamin D3 receptor (Homo sapiens) (UniProt P11473). Nature of the assay: qHTS assay for small molecule antagonists of vitamin D receptor signaling (AID 588541). Put shortly: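 VDR-UAS-bla HEK293T cells in 2% charcoal-stripped FBS were stimulated with 1-alpha,25-dihydroxyvitamin D3 (3 nM final) plus compound for 16 h at 37 C. The beta-lactamase CCF4 readout was normalized to 50 nM agonist and DMSO, and Hill fits gave IC50.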

Assay [18] has the same target. Put plainly: qHTS assay for small molecule agonists of vitamin D receptor signaling (AID 588543).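 Further: 0% = DMSO basal and 100% = reference agonist control.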 The method in brief: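 GeneBLAzer VDR-UAS-bla HEK293T cells in 2% charcoal-stripped FBS medium were dosed with compound titrations for 16 h at 37 °C; CCF4 β-lactamase readout (405 nm ex, 460/530 nm em). EC50 and efficacy from Hill fits, normalized to 50 nM calcitriol (100%) and DMSO (0%).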

The nature of assay [19]: qHTS assay for small molecule activators of the p53 signaling pathway (AID 651743; active means well fitted activation curve with a large enough effect in the signal ratio, not every such curve was filed as active; the % refers to the signal ratio; further: series mostly up to about 92 µM; % of control where 0% means no effect). As to conditions: HCT-116 p53RE-bla, beta-lactamase FRET ratio, 16 h; stronger effect = higher value. The method in brief: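 HCT-116 p53RE-bla, 4,000 cells/well; 5 h settle; cpd/DMSO 16 h, 37 C; LiveBLAzer B/G 2 h RT; fluorescence intensity.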

Each structure is given as a SMILES string. Inconclusive results are not listed. Activity calls are given as the source filed them. Unless noted, the call rests on the fitted dose curve.

Chain of Thyroid hormone receptor beta (Homo sapiens) (P10828 whole entry, looked up): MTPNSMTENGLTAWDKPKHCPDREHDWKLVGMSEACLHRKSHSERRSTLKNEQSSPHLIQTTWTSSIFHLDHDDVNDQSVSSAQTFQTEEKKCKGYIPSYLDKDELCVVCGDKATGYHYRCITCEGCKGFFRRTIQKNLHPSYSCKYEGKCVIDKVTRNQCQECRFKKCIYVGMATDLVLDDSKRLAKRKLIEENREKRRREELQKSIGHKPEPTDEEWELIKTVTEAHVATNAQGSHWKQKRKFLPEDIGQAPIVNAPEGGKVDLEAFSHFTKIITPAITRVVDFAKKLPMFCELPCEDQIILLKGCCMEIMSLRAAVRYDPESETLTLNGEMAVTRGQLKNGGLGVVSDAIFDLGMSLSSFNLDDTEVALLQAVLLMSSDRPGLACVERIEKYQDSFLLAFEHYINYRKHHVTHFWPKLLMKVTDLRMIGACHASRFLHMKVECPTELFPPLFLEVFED
Chain of Glucocorticoid receptor (Homo sapiens) (P04150 whole entry, looked up): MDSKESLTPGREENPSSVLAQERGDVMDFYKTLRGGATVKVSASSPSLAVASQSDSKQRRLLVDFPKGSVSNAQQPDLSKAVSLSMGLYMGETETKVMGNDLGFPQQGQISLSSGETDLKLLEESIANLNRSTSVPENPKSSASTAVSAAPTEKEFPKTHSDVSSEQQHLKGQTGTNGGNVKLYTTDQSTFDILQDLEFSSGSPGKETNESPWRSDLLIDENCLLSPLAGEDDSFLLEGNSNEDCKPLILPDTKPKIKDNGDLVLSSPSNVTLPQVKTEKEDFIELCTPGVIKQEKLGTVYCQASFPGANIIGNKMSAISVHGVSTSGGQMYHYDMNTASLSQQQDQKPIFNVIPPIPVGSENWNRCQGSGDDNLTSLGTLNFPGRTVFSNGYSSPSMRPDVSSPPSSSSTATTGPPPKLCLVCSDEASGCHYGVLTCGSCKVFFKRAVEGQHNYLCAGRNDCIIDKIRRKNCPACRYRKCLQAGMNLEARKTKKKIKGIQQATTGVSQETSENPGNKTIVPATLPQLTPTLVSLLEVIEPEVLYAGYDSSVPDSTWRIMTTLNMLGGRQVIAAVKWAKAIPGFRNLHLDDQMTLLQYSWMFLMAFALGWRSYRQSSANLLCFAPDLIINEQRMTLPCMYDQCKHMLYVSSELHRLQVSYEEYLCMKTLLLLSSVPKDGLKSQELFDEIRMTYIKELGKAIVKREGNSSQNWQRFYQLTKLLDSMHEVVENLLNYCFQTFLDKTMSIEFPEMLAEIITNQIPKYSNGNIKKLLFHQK
Chain of Voltage-gated inwardly rectifying potassium channel KCNH2 (Homo sapiens) (Q12809 whole entry, looked up): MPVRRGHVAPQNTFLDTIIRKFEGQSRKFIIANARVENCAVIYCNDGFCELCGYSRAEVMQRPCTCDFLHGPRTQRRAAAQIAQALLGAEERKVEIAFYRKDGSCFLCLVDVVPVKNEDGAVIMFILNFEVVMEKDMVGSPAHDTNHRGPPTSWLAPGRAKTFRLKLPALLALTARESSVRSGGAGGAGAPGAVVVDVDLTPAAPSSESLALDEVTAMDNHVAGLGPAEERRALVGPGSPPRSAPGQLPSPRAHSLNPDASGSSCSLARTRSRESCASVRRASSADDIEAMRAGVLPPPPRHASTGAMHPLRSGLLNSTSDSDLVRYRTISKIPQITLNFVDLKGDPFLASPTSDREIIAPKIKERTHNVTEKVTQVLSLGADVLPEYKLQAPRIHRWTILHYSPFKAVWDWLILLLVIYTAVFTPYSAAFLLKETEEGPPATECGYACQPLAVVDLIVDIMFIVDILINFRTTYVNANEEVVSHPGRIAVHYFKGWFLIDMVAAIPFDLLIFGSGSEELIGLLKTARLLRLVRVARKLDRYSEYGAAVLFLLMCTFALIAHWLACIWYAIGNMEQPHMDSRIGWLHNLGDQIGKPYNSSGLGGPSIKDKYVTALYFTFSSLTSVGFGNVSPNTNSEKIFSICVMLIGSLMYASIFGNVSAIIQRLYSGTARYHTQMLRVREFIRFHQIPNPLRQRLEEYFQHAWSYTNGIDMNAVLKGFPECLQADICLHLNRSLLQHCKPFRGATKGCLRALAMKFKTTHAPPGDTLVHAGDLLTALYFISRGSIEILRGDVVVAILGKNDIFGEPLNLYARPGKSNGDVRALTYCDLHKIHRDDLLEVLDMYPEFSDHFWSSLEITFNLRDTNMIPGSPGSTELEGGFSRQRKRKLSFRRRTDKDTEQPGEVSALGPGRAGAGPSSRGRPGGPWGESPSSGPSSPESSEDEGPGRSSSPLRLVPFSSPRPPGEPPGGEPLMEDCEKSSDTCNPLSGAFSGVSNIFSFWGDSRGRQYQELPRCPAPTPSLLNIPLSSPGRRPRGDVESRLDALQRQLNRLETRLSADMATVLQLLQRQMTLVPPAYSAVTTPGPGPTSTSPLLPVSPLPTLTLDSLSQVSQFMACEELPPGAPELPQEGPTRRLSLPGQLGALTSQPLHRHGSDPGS
Chain of Peroxisome proliferator-activated receptor delta (Homo sapiens) (Q03181 whole entry, looked up): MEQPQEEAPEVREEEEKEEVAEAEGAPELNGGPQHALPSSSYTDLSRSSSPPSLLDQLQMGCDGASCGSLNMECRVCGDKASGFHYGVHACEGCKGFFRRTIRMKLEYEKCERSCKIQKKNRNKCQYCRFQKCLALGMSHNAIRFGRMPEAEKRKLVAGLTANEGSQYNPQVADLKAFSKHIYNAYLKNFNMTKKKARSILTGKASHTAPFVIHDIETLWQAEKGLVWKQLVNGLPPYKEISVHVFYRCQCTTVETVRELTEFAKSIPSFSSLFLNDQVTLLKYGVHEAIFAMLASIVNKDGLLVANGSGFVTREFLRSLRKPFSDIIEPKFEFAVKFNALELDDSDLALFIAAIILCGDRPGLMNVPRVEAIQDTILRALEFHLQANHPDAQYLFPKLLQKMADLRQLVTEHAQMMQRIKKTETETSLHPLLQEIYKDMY
Chain of Vitamin D3 receptor (Homo sapiens) (P11473 whole entry, looked up): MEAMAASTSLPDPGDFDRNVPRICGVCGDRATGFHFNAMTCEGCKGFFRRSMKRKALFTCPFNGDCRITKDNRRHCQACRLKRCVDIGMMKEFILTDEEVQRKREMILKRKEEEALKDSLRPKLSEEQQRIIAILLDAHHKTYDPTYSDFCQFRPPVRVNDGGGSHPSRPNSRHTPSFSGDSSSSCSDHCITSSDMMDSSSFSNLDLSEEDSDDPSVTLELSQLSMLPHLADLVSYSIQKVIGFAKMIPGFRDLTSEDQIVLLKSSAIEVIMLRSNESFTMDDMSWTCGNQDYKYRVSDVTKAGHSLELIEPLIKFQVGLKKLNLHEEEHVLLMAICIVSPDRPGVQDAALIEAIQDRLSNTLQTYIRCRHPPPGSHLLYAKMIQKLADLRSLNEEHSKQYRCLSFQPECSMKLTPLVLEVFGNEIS
Chain of Bile acid receptor (Homo sapiens) (Q96RI1 whole entry, looked up): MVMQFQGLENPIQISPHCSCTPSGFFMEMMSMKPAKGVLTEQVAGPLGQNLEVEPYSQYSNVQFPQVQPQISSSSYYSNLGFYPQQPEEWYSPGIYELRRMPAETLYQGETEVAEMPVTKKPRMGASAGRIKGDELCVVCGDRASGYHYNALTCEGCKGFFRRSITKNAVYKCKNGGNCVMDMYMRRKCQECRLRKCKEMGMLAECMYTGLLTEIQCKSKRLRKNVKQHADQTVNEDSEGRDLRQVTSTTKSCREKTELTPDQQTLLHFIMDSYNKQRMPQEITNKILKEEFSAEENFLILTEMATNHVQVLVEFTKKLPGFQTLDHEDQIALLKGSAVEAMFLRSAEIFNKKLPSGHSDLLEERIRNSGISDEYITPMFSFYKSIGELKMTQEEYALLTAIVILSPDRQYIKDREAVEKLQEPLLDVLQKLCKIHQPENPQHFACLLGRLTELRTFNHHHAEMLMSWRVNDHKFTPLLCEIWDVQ
Chain of Retinoic acid receptor RXR-alpha (Homo sapiens) (P19793 whole entry, looked up): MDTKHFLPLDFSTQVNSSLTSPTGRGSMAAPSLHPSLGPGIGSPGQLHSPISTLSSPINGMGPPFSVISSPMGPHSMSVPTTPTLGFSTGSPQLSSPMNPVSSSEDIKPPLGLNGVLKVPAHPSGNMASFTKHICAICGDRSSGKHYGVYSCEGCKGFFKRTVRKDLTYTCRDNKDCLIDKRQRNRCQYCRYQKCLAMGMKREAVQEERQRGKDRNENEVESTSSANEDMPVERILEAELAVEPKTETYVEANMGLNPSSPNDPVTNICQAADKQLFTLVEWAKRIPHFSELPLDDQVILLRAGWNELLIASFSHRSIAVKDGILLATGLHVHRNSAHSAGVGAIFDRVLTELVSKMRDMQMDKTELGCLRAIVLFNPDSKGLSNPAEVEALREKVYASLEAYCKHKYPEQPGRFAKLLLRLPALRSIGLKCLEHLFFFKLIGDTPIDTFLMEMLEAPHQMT
Chain of Peroxisome proliferator-activated receptor gamma (Homo sapiens) (P37231 whole entry, looked up): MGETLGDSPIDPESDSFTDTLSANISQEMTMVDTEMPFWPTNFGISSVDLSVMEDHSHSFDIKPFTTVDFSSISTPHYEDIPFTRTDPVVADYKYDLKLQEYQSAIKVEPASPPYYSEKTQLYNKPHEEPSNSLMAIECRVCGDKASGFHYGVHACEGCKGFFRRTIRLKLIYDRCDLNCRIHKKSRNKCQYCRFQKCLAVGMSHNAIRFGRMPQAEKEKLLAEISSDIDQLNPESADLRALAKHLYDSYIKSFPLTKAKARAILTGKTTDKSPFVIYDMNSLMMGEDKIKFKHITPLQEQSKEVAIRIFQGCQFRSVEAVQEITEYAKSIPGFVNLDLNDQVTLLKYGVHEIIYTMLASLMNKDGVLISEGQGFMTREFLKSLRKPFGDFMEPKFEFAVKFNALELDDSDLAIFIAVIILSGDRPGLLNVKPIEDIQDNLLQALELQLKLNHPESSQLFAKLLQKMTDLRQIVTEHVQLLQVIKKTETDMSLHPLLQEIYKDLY

As to `CCC(C)(C)OC`, the compound was called inactive in [1], in [3], in [6], in assay [7], in assay [9] and in assay [10]. The activation in [2] is -0.431% (inactive); in assay [16] it was -0.279% (inactive). Further, the max response was 12.9% in assay [4], 10.3% in assay [8], -18.1% in assay [11] and 17% (inactive) in assay [12]. Also, the Potency result in [5], in assay [14] and in assay [15] was “inactive” in each case. Moreover, in [13], the activity change % (negative = inhibition) was -6.68% (inactive).

For the compound `Nc1nc2ccccc2[nH]1`, the compound was called inactive in [1], in [3], in assay [6], in assay [7], in [17] and in assay [18]. Also, the result in assay [10] was inactive. Also, the activation in assay [2] was 0.673% (inactive); in [19], 1.82% (inactive). The max response in assay [11] is -22%; in [12] it was -2.52% (inactive). Further, the activity change % (negative = inhibition) in [13] was 16% (inactive). The Potency result in assay [14] and in assay [15] was “inactive” throughout.

In the case of `C=C(C)C(=O)OCCCCCC`, the call in [1], in assay [3], in assay [6], in assay [7], in assay [17] and in [18] was inactive. The outcome in assay [9] and in [10] was inactive. The activation in assay [2] is 8.12% (inactive); in assay [19], -0.374% (inactive); in assay [16], 0.571% (inactive). For the same compound, the max response is 4.68% in assay [4] and -12.9% in assay [8]. Also, the Potency result in assay [5] and in [14] was “inactive” in each case. Moreover, the activity change % (negative = inhibition) in assay [13] was 6.42% (inactive).

As for `COC(=O)CCCC(=O)OC`, the outcome in assay [1], in assay [3], in assay [17], in assay [18] and in [9] was inactive. Besides, the activation is -5.32% (inactive) in assay [2], -1.04% (inactive) in assay [19] and -0.14% (inactive) in assay [16]. The max response is 14.2% in [4], -5.09% in [8] and -9.56% in assay [11]. Also, the Potency result in assay [5] and in [14] was “inactive” throughout. For the same compound, the activity change % (negative = inhibition) in [13] was -27% (inactive).

In the case of `CN(C)CCCNCCCN`, the call in [1], in assay [3], in assay [6], in assay [7], in assay [17] and in assay [18] was inactive. In addition, in assay [9], the compound was classed as inactive. In addition, the activation is -1.86% (inactive) in assay [2] and -2.59% (inactive) in assay [19]. In addition, the max response in [4] was -8.47%; in assay [8], -7.09%; in assay [11] it was -5.37%; in assay [12], 0.789% (inactive). Further, the Potency result in assay [5] and in assay [14] was “inactive” in each case.

On to `CC(=O)OC(C)C`, for which the compound was classed as inactive in assay [1], in assay [3], in assay [6], in [17], in [18] and in assay [9]. Besides, the compound was classed as inactive in [10]. Moreover, the activation was 0.131% (inactive) in assay [2] and -0.528% (inactive) in assay [19]. Moreover, the max response in assay [4] was -28.9%; in assay [8], 0.6%; in assay [11], 7.8%; in assay [12] it was 7.02% (inactive). In addition, the Potency entry in assay [5], in assay [14] and in [15] was “inactive” in each case. Besides, in [13], the activity change % (negative = inhibition) is 7.16% (inactive).

As for `Cc1ccc(C)c(N)c1`, the compound was classed as inactive in assay [1], in [3], in assay [6], in assay [17], in [9] and in assay [10]. Further, the results for the activation in assay [2], in assay [19] and in [16] were -8.67% (inactive), -2.64% (inactive) and 0.0574% (inactive), respectively. The max response in assay [4] is 30.9%; in [8], 7.96%; in assay [11] it was -10.5%; in assay [12], 21.7% (inactive). For the same compound, the Potency result in [5], in assay [14] and in [15] was “inactive” throughout.

On to `C=CCCCCCC`, for which the compound was classed as inactive in [1], in assay [3], in assay [6], in [7], in assay [17] and in [18]. Moreover, the compound was classed as inactive in assay [9] and in assay [10]. In addition, the activation in [2] was 7.84% (inactive); in assay [19], -2.89% (inactive). In addition, the figures for the max response in [8], in assay [11] and in [12] were -14%, 0.804% and -6.3% (inactive), respectively. In [13], the activity change % (negative = inhibition) was -3.79% (inactive). In addition, the Potency entry in assay [14] was “inactive”.

The values above are taken from PubChem BioAssay (NCATS).
